Data published in PubChem BioAssay.
Results filed as inconclusive are left out. Activity calls are given as the source filed them.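 The calls were made as follows, unless noted: active = normalized viability below 100% at a tested concentration; inactive = the rest.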 Bridge positions count the residues as written; N and C are the ends. Square brackets hold non-standard residues; d marks the D form. Peptide text beside a SMILES is read from it. * marks the point of attachment. X2 = CCC(C)C(N)C1=NC(C(=O)*)CS1; dOrn = NCCC[C@@H](N)C(=O)O

Experiments:
[1] = viability loss in pontine glioma line – cell-based, SU-DIPG-XIII, MIPE5.0, CellTiter-Glo, qHTS, dose response (AID 1347064; cut-off not given, nearly all actives have AC50 up to about 23 µM;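 as to AC50: cells exposed to compound for 48 hours before the viability read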); details: CellTiter-Glo ATP luminescence
[2] = viability loss in pontine glioma line – cell-based, SU-DIPG-XXV, MIPE5.0, CellTiter-Glo, qHTS, dose response (AID 1347065; cut-off not given, nearly all actives have AC50 up to about 26 µM;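 also: cells exposed to compound for 48 hours before ATP readout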); details: CellTiter-Glo ATP luminescence
[3] = JHH-DIPG-1 glioma cell viability, MIPE5.0 library, CellTiter-Glo luminescence, qHTS (AID 1347067; cut-off not given, nearly all actives have AC50 up to about 26 µM;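 also: cells exposed to compound for 48 hours before readout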); details: JHH-DIPG-1 glioma viability, CellTiter-Glo ATP luminescence
[4] = growth inhibition of DIPG cells – cell-based, MIPE5.0 library, qHTS (AID 1347068; cut-off not given, nearly all actives have IC50 up to about 30 µM;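 as to IC50: cells exposed to compound for 48 hours before viability readout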); details: SU-DIPG-XXV viability
[5] = viability loss with induced miR-34 in A549 – imaging, A549 dox-inducible miR-34, nuclei and caspase counts, primary screen (AID 1347080;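 active = compounds whose cell count with miR-34 switched on is under 0.7 times the count with it off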); details: A549 miR-34 inducible, Hoechst nuclei count, 48 h
[6] = MELAS cybrid and Rieske KO viability enhancers – cell-based, MELAS cybrids, Rieske KO mouse fibroblasts, CellTiter-Glo, primary screen (AID 1508586;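 active = mean z-score across replicates of 1.96 or higher in either the MELAS or the Rieske mutant cell line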;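 also: z relative to plate mean and SD of compound and empty wells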); details: low glucose
[7] = growth inhibition of DIPG cells – cell-based, MIPE4.0 library, CellTiter-Glo luminescence, qHTS (AID 1347066; cut-off not given, nearly all actives have AC50 up to about 30 µM;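 also: cells exposed to compound for 48 hours before readout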); details: SU-DIPG-VI viability, CellTiter-Glo ATP luminescence
[8] = compounds altering viability of human ES cells (AID 493140; call rule not given here;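 also: cells exposed to compounds for four days before counting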); details: human embryonic stem cell survival screen; stronger effect = higher value
[9] = P. berghei load reduction in hepatocytes – cell-based, HepG2, luciferase luminescence, HepG2 viability, primary screen (AID 624349; in the data active = parasite load remaining mostly below about 12%, no sharp cut-off; inactive = mostly above about 10%;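 also: 100% = mean of DMSO negative control wells on the same plate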); details: P. berghei liver stage in HepG2, luciferase luminescence, concentration not given here; parasite load remaining: stronger effect = lower value; viability: measured here: HepG2 viability without parasites
[10] = drug combination growth inhibition, ovarian cancer – cell-based, oncology-focused library, rucaparib conditional, profiling panel (AID 1508598); details: patient-derived ovarian cancer cells, CellTiter-Glo viability, 144 h, stronger effect = lower value
[11] = stronger effect = lower value, cell number ratio, induced over uninduced
[12] = measured here: relative caspase fold change +Dox/-Dox
[13] = measured here: total cells with miR-34 induction, stronger effect = lower value
[14] = measured here: total cells without miR-34 induction
[15] = MELAS cybrid survival, CellTiter-Glo 48 h, stronger effect = higher value
[16] = Rieske KO mouse fibroblast survival, CellTiter-Glo 72 h

For C=CC(=O)Nc1cccc(Sc2nc(Nc3ccc(N4CCN(C)CC4)cc3)ncc2Cl)c1, the AC50 [1] was 2.09 µM (active), the AC50 [2] was 1.48 µM (active) and the AC50 [3] was 4.17 µM (active). The IC50 [4] was 1.66 µM (active), the fold change [5, 11] was 0.881 (inactive) and the fold change [5, 12] was 1.05. For the same compound, the cell count [5, 13] was 4990, the cell count [5, 14] was 5660 and the z-score [6, 15] was -0.417 (inactive). The z-score [6, 16] was 0.935.
With Cc1cc(O[C@@H](CCC(F)(F)F)c2ccc(C(=O)NCCC(=O)O)cc2)cc(C)c1-c1ccc(C(C)(C)C)cc1 the AC50 [1] was 11.8 µM (active), the AC50 [2] was 9.34 µM (active) and the IC50 [4] was 8.33 µM (active).
For Cn1cc(-c2cnc3ccc4ccc(CS(=O)(=O)NCc5ccccn5)cc4c(=O)c3c2)cn1, the outcome [1] was “inactive”, the outcome [2] was “inactive” and the outcome [4] was “inactive”.
With c1cn2cc(-c3ccc4cn[nH]c4c3)nc(Nc3ccc(N4CCOCC4)cc3)c2n1 the AC50 [1] was 11.8 µM (active), the AC50 [2] was 6.61 µM (active) and the AC50 [3] was 14.8 µM (active). For the same compound, the outcome [4] was “inactive”, the fold change [5, 11] was 0.776 (inactive) and the fold change [5, 12] was 0.455. The cell count [5, 13] was 4570, the cell count [5, 14] was 5880 and the z-score [6, 15] was 1.34 (inactive). For the same compound, the z-score [6, 16] was 0.233.
In the case of Cc1ccc(NS(=O)(=O)c2ccc3c(c2)C2C=CCC2C(c2ccc(C(=O)O)cc2)N3)cc1C (stereo unspecified), the outcome [1] is reported as “inactive”, the outcome [3] is reported as “inactive” and the outcome [4] is reported as “inactive”.
In the case of O=C(Nc1ccc(F)c(C(F)(F)F)c1)Nc1nnc(-c2ccncc2)s1, the outcome [1] is reported as “inactive”, the outcome [7] is reported as “inactive” and the outcome [3] is reported as “inactive”. The outcome [4] was “inactive”.
With CCOCc1nc2c(N)nc3ccccc3c2n1CC(C)(C)O the outcome [1] was “inactive”, the outcome [2] was “inactive” and the outcome [4] was “inactive”.
For COC(=O)N[C@@H](C)CNc1nccc(-c2cn(C(C)C)nc2-c2cc(Cl)cc(NS(C)(=O)=O)c2F)n1, the outcome [1] was “inactive”, the AC50 [2] was 1.48 µM (active) and the outcome [4] was “inactive”.
In the case of CCCS(=O)(=O)Nc1ccc(F)c(C(=O)c2c[nH]c3ncc(Cl)cc23)c1F, the outcome [1] is reported as “inactive”, the outcome [7] is reported as “inactive” and the outcome [4] is reported as “inactive”. For the same compound, the fold change [5, 11] was 0.766 (inactive), the fold change [5, 12] was 1.15 and the cell count [5, 13] was 4220. For the same compound, the cell count [5, 14] was 5520, the z-score [6, 15] was -0.49 (inactive) and the z-score [6, 16] was 0.575.
For CCC(C)C(N)C1=NC(C(=O)N[C@@H](CC(C)C)C(=O)N[C@H](CCC(=O)O)C(=O)N[C@H](C(=O)N[C@H]2CCCCNC(=O)[C@H](CC(N)=O)NC(=O)[C@@H](CC(=O)O)NC(=O)[C@H](Cc3cnc[nH]3)NC(=O)[C@@H](Cc3ccccc3)NC(=O)[C@H]([C@@H](C)CC)NC(=O)[C@@H](CCCN)NC2=O)[C@@H](C)CC)CS1 (stereo partly specified) (X2-L[dE]IK[dOrn]I[dF]H[dD]N; lactam 4-C), the survival [8] was 9.33 (inactive), the parasite load remaining [9] was 69.3% (inactive) and the viability [9] was 103%. The outcome [1] was “inactive”, the outcome [2] was “inactive” and the outcome [3] was “inactive”. For the same compound, the outcome [4] was “inactive”, the fold change [5, 11] was 0.898 (inactive) and the fold change [5, 12] was 1.36. The cell count [5, 13] was 9810, the cell count [5, 14] was 10900 and the z-score [6, 15] was 0.499 (inactive). It also gave a z-score [6, 16] of -0.0886.
For Nc1ccn([C@@H]2C(F)=C(CO)[C@@H](O)[C@H]2O)c(=O)n1, the outcome [1] was “inactive”, the outcome [3] was “inactive” and the outcome [4] was “inactive”.
In the case of Nc1nccc(-c2c(-c3ccc(F)cc3)ncn2C2CCCCC2)n1, the outcome [1] is reported as “inactive”, the outcome [3] is reported as “inactive” and the outcome [4] is reported as “inactive”.
For FC(F)(F)c1ccc(CNc2ccc(Cc3c[nH]c4ncc(Cl)cc34)cn2)cn1, the outcome [1] was “inactive”, the outcome [3] was “inactive” and the outcome [4] was “inactive”.
For Cc1ccc2nc(NC(=O)CSc3nc4c(c(=O)n3-c3ccccc3)SCC4)sc2c1, the outcome [1] was “inactive”, the outcome [7] was “inactive” and the outcome [3] was “inactive”. For the same compound, the outcome [4] was “inactive”, the fold change [5, 11] was 1.08 (inactive) and the fold change [5, 12] was 1.26. The cell count [5, 13] was 7960, the cell count [5, 14] was 7340 and the z-score [6, 15] was -0.206 (inactive). For the same compound, the z-score [6, 16] was -0.109, the viability ([10]; at 0.000305 µM, OCI-C5x cells, with rucaparib 10 µM, 100% = cells with rucaparib alone) was 116% (inactive) and the viability ([10]; at 0.000305 µM, OCI-C5x cells, without rucaparib) was 106% (inactive). The viability ([10]; at 0.000305 µM, OCI-P5x cells, with rucaparib 20 µM, 100% = cells with rucaparib alone) was 106% (inactive), the viability ([10]; at 0.000305 µM, OCI-P5x cells, without rucaparib) was 100% (inactive) and the viability ([10]; at 0.00122 µM, OCI-C5x cells, with rucaparib 10 µM, 100% = cells with rucaparib alone) was 113% (inactive). The viability ([10]; at 0.00122 µM, OCI-C5x cells, without rucaparib) was 109% (inactive), the viability ([10]; at 0.00122 µM, OCI-P5x cells, with rucaparib 20 µM, 100% = cells with rucaparib alone) was 102% (inactive) and the viability ([10]; at 0.00122 µM, OCI-P5x cells, without rucaparib) was 101% (inactive). For the same compound, the viability ([10]; at 0.00488 µM, OCI-C5x cells, with rucaparib 10 µM, 100% = cells with rucaparib alone) was 113% (inactive), the viability ([10]; at 0.00488 µM, OCI-C5x cells, without rucaparib) was 118% (inactive) and the viability ([10]; at 0.00488 µM, OCI-P5x cells, with rucaparib 20 µM, 100% = cells with rucaparib alone) was 107% (inactive). The viability ([10]; at 0.00488 µM, OCI-P5x cells, without rucaparib) was 95.3% (active), the viability ([10]; at 0.0195 µM, OCI-C5x cells, with rucaparib 10 µM, 100% = cells with rucaparib alone) was 116% (inactive) and the viability ([10]; at 0.0195 µM, OCI-C5x cells, without rucaparib) was 114% (inactive). For the same compound, the viability ([10]; at 0.0195 µM, OCI-P5x cells, with rucaparib 20 µM, 100% = cells with rucaparib alone) was 105% (inactive), the viability ([10]; at 0.0195 µM, OCI-P5x cells, without rucaparib) was 99.2% (active) and the viability ([10]; at 0.0781 µM, OCI-C5x cells, with rucaparib 10 µM, 100% = cells with rucaparib alone) was 112% (inactive). For the same compound, the viability ([10]; at 0.0781 µM, OCI-C5x cells, without rucaparib) was 115% (inactive), the viability ([10]; at 0.0781 µM, OCI-P5x cells, with rucaparib 20 µM, 100% = cells with rucaparib alone) was 101% (inactive) and the viability ([10]; at 0.0781 µM, OCI-P5x cells, without rucaparib) was 99.7% (active). The viability ([10]; at 0.313 µM, OCI-C5x cells, with rucaparib 10 µM, 100% = cells with rucaparib alone) was 112% (inactive), the viability ([10]; at 0.313 µM, OCI-C5x cells, without rucaparib) was 115% (inactive) and the viability ([10]; at 0.313 µM, OCI-P5x cells, with rucaparib 20 µM, 100% = cells with rucaparib alone) was 106% (inactive). The viability ([10]; at 0.313 µM, OCI-P5x cells, without rucaparib) was 94.9% (active), the viability ([10]; at 1.25 µM, OCI-C5x cells, with rucaparib 10 µM, 100% = cells with rucaparib alone) was 117% (inactive) and the viability ([10]; at 1.25 µM, OCI-C5x cells, without rucaparib) was 114% (inactive). The viability ([10]; at 1.25 µM, OCI-P5x cells, with rucaparib 20 µM, 100% = cells with rucaparib alone) was 97.6% (active), the viability ([10]; at 1.25 µM, OCI-P5x cells, without rucaparib) was 97.1% (active) and the viability ([10]; at 5 µM, OCI-C5x cells, with rucaparib 10 µM, 100% = cells with rucaparib alone) was 164% (inactive). The viability ([10]; at 5 µM, OCI-C5x cells, without rucaparib) was 162% (inactive), the viability ([10]; at 5 µM, OCI-P5x cells, with rucaparib 20 µM, 100% = cells with rucaparib alone) was 76.9% (active) and the viability ([10]; at 5 µM, OCI-P5x cells, without rucaparib) was 95.4% (active).
For CC1(N)CCN(c2cccnc2NC(=O)c2nc(-c3ncccc3C(F)(F)F)cnc2N)CC1, the outcome [1] was “inactive” and the outcome [3] was “inactive”.
With CN(C)S(=O)(=O)c1ccc2c(c1)C(=Cc1cc3c([nH]1)CCCC3)C(=O)N2 the outcome [1] was “inactive” and the outcome [7] was “inactive”.
In the case of Nc1nc2c(c(=O)[nH]1)N1CN(c3ccc(C(=O)N[C@@H](CCC(=O)O)C(=O)O)cc3)CC1CN2 (stereo partly specified), the outcome [1] is reported as “inactive” and the outcome [3] is reported as “inactive”.
With Oc1ccc(C2CCN(c3ccnc4ccccc34)CC2)cc1O the AC50 [1] was 16.6 µM (active) and the AC50 [3] was 20.9 µM (active).
In the case of NCc1ccc(OCCCc2sc(-c3ccc4c(c3)/C(=N/Nc3nc5ccccc5s3)CCC4)nc2C(=O)O)cc1, the outcome [1] is reported as “inactive”, the outcome [2] is reported as “inactive” and the outcome [4] is reported as “inactive”.
With CN(Cc1ccccc1)C(=O)c1ccc(S(=O)(=O)Nc2ccccc2)cc1 the outcome [1] was “inactive”, the outcome [3] was “inactive” and the outcome [4] was “inactive”.
